Inconclusive results are not listed.
Assay: qHTS Assay for Lipid Storage Modulators (AID 1519)
Conditions: Drosophila S3 cells, BODIPY lipid droplet/cell ratio, laser cytometry; measured here: lipid channel max response; cells loaded with oleic acid
Outline: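 Cells seeded at 5,000 per well were treated with compounds over a concentration series and loaded with oleic acid (400 uM, as added). Lipid droplet fluorescence (488 nm excitation, 500-530 nm channel) was read by laser-scanning cytometry and normalized to 20 uM Triacsin C.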

Compound	max response [%]
CC1(C)S[C@H]2C(NC(=O)[C@@H](N)c3ccc(O)cc3)C(=O)N2[C@@H]1C(=O)O (stereo not given in full)	32.6
N[C@H](Cc1ccc(O)cc1)C(=O)O	-23
CN(C)CCc1c[nH]c2ccc(CC3COC(=O)N3)cc12 (stereo not given)	11.4
COC(=O)CCCC[C@@H]1SC[C@@H]2NC(=O)N[C@@H]21	0.263
C=C1CC/C=C(\C)CC[C@@H]2[C@@H]1CC2(C)C	-26.5
C[C@@]12CCC(=O)C=C1C=CC1C2CC[C@]2(C)C1CC[C@@]21CCC(=O)O1 (stereo not given in full)	12.9
CC1=C(C2=C(C)C(C(C)C)C3=C(C(=O)C(O)C3O)C2O)C(O)C2=C(C(O)C(O)C2=O)C1C(C)C (stereo not given)	12.8
C[C@H](CCC(=O)O)[C@H]1CC[C@H]2[C@H]3C(C[C@H](O)[C@]12C)[C@@]1(C)CC[C@@H](O)C[C@H]1C[C@H]3O (stereo not given in full)	25.2
NC(CCC(=O)N[C@@H](CS)C(=O)NCC(=O)O)C(=O)O (stereo not given in full)	24.8
CC(C)Oc1ccc2c(=O)cc(-c3ccccc3)oc2c1	29.4
C[C@@H]1O[C@@H](O[C@H]2[C@H](Oc3cc(O)c4c(c3)O[C@H](c3ccc(O)cc3)CC4=O)O[C@H](CO)[C@@H](O)[C@@H]2O)[C@H](O)[C@H](O)[C@H]1O	-9.22
N[C@H](CO)Cc1cnc[nH]1	15.8
COC1OC2COC(c3ccccc3)OC2C(O)C1O (stereo not given)	4.04
CCCCCCCCCc1ccc(OCCOCCOCCOCCOCCOCCOCCOCCOCCO)cc1	-5.26
CC(=O)O[C@@]1(C(C)=O)CCC2C3CC(C)C4=CC(=O)CC[C@@]4(C)C3CC[C@]21C (stereo not given in full)	-5.62
O=C(O)C1=C[C@@H](O)[C@@H](O)[C@H](O)C1	21.4
NC(=O)NCCC[C@H](N)C(=O)O	-15.2
N[C@@H]1C(O)OC(CO)C(O)C1O (stereo not given in full)	20.8

Compound	max response [%]
CC(=O)OCC(=O)[C@@]12OC3(CCCC3)OC1CC1C3CCC4=CC(=O)C=C[C@@]4(C)[C@]3(F)C(O)C[C@]12C (stereo not given in full)	7.71
CC1=CC(=O)[C@@H]2C[C@H]1C2(C)C	-0.655
CCC1OC(=O)CC(O)C(C)[C@@H](O[C@@H]2OC(C)[C@H](O[C@@H]3C[C@@](C)(O)C(O)C(C)O3)C(N(C)C)C2O)[C@H](CC=O)CC(C)C(=O)/C=C/C(C)=C/[C@@H]1COC1OC(C)C(O)C(OC)[C@@H]1OC (stereo not given in full)	4.9
COC(=O)[C@H]1[C@@H]2C[C@@H]3c4[nH]c5ccccc5c4CCN3C[C@H]2CC[C@H]1O	17.8
CC[C@H](CC[C@@H](C)C1CC[C@H]2[C@@H]3CC=C4C[C@@H](O)CC[C@]4(C)[C@H]3CC[C@]12C)C(C)C (stereo not given in full)	42.8
C=Cc1c(C)/c2[n-]/c1=C\c1[n-]c(c(CC)c1C)/C=c1\[n-]c3c(c1C)C(=O)C(C(=O)[O-])C=3c1[n-]c(c(C)c1CCC(=O)[O-])\C=2.[Cu].[Na+].[Na+] (stereo not given)	20.1
CCC(=O)O[C@@]1(C(=O)CCl)C(C)CC2C3CCC4=CC(=O)C=C[C@@]4(C)[C@]3(F)C(O)C[C@]21C (stereo not given in full)	20.1
CC(=O)[C@]1(O)CCC2C3C=C(Cl)C4=CC(=O)C5CC5[C@@]4(C)C3CC[C@]21C (stereo not given in full)	14.3
CO[C@]12C(COC(N)=O)C3=C(C(=O)C(C)=C(N)C3=O)N1CC1NC12 (stereo not given in full)	11.5
COC1OC(CO)C(OC2OC(C(=O)O)C(OC3OC(COS(=O)(=O)O)C(OC4OC(C(=O)O)C(OC5OC(CO)C(OC6OC(C(=O)O)C(OC7OC(COS(=O)(=O)O)C(OC8OC(C(=O)O)=C[C@H](O)C8OS(=O)(=O)O)C(O)C7NC(C)=O)[C@@H](O)C6O)C(O)C5NC(C)=O)[C@@H](O)C4O)C(O)C3NC(C)=O)[C@@H](O)C2O)C(O)C1NC(C)=O (stereo not given in full)	-0.316
CC(C)CCCC(C)C1CCC2C3CC=C4CC(O)CCC4(C)C3CCC12C (stereo not given)	12
C[C@@]12C=CC(=O)C=C1CCC1C3CC(O)[C@@](O)(C(=O)CO)[C@]3(C)CC(O)[C@]12F (stereo not given in full)	25.4
O=c1[nH]c(=O)n([C@@H]2O[C@H](CO)[C@@H](O)[C@H]2O)cc1F	-5.85
CCC1OC(=O)C(C)[C@@H](O[C@H]2C[C@@](C)(OC)C(O)C(C)O2)C(C)[C@@H](O[C@@H]2OC(C)CC(N(C)C)C2O)[C@@](C)(O)CC(C)C(=O)[C@@H](C)C(O)[C@]1(C)O (stereo not given in full)	17.2
O=c1ccn([C@H]2C[C@H](O)[C@@H](CO)O2)c(=O)[nH]1	16.3
O=C(O)C1(O)C[C@H](O)C(O)[C@@H](O)C1 (stereo not given in full)	-7.19
CC1C2CCC3C4CC=C5CC(N(C)C)CC[C@@]5(C)C4CC[C@@]32CN1C (stereo not given in full)	22.7
